The nature of experiment [1]: antimalarial activity against Dd2 strain (AID 2302;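 active = growth inhibition above 50% at the single 2 µM test dose, taken to imply half-maximal potency below 2 µM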;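 note: 0% = DMSO untreated growth and 100% = chloroquine plus artemisinin killed control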). The note with it: P. falciparum Dd2 in RBCs, LDH growth readout, 72 h; at 2 µM; active compounds read high.
Experiment [2] is described as follows: HepG2 cytotoxicity, primary screen, cytotoxicity control for P. falciparum antimalarial project, cell-based, ATP luminescence (AID 2303;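 active = inhibition above 50%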;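 note: 0% = DMSO wells and 100% = digitonin-killed cells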). The note with it: HepG2 viability, 24-48 h, at 10 µM, active compounds read high.
In experiment [3] the target is L-lactate dehydrogenase (Plasmodium falciparum (isolate CDC / Honduras)) (UniProt Q27743). The experiment is described as follows: PfLDH activity inhibition – cell lysate, 3D7 strain, counter-screen for P. falciparum growth inhibition project (AID 2304).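 Note: 0% = vehicle and 100% = reference inhibitor.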 The note with it: P. falciparum 3D7 crude extract, LDH APAD/NBT absorbance; at 2 µM; active compounds read high. Background: A counterscreen serves to expose hits that act by an unwanted route or on another target.

Experiment [4] in a line: inhibition of 3D7 malaria parasite growth – strain 3D7 (AID 2306).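 Note: 0% = DMSO wells and 100% = chloroquine plus artemisinin control wells.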 The note with it: P. falciparum 3D7 erythrocytic growth, LDH absorbance, 72 h; at 2 µM; active compounds read high.
Experiment [5] has as its target Calcium-dependent protein kinase 1 (Plasmodium falciparum (isolate 3D7)) (UniProt P62344). The experiment is described as follows: PfCDPK1 kinase inhibitors, biochemical, TCAMS library (AID 1159585; cut-off not given, nearly all actives have IC50 up to about 0.98 µM;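 note: inhibitors leave more ATP so luminescence rises with inhibition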). The note with it: recombinant PfCDPK1, Kinase-Glo ATP depletion luminescence. On the technique in general: Kinase-Glo reads ATP consumption through a luciferase reaction.

The target of experiment [6] is Plasmodium falciparum protein kinase 6 (PK6, PF3D7_1337100) (UniProt Q8IDW1). Kind of experiment: PfPK6 kinase inhibitors, biochemical, TCAMS library (AID 1159586). The note with it: recombinant PfPK6, Kinase-Glo ATP depletion luminescence.
Experiment [7] addresses Protein kinase 7 (PK7), Plasmodium falciparum 3D7 (PF3D7_0213400) (UniProt Q7YTF7). Kind of experiment: inhibition of Plasmodium PK7 catalytic activity – biochemical, TCAMS antimalarial set, Kinase-Glo luminescence (AID 1159587). The note with it: recombinant PfPK7, Kinase-Glo ATP depletion luminescence.
In experiment [8] the target is Calcium-dependent protein kinase 4 (Plasmodium falciparum (isolate 3D7)) (UniProt Q8IBS5). The experiment is described as follows: PfCDPK4 kinase inhibitors, biochemical, TCAMS library (AID 1159588; cut-off not given, nearly all actives have IC50 up to about 0.91 µM). The note with it: recombinant PfCDPK4, Kinase-Glo ATP depletion luminescence.

Here are results for 21 molecules from PubChem BioAssay.

The inhibition is the relative decrease from the control value, in per cent.

A number with no mark means an inactive call. For part of these data: Results with a measured potency or affinity are listed apart. Activity calls are given as the source filed them. Unless noted, the rule behind the calls is not given here.

L-lactate dehydrogenase (Plasmodium falciparum (isolate CDC / Honduras)), sequence (Q27743 whole entry, looked up): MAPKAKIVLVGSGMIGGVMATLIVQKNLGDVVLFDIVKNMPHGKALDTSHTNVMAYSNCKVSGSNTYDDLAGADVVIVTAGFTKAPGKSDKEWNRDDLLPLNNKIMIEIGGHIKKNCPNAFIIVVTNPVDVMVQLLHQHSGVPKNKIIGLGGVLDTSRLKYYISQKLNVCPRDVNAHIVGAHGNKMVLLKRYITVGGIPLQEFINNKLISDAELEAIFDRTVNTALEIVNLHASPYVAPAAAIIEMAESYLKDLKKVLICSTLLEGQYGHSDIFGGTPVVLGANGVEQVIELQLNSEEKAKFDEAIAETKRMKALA
Protein kinase 7 (PK7), Plasmodium falciparum 3D7 (PF3D7_0213400), sequence (Q7YTF7 1-343): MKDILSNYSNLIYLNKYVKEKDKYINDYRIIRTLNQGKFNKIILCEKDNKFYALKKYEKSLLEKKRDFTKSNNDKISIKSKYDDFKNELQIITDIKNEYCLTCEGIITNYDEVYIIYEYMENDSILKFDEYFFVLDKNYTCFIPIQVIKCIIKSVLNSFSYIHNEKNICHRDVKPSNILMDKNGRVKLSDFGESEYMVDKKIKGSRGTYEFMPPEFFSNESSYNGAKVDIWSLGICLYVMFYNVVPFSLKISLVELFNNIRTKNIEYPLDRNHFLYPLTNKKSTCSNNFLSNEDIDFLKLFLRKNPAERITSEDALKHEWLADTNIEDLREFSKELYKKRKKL
Plasmodium falciparum protein kinase 6 (PK6, PF3D7_1337100), sequence (Q8IDW1 1-305): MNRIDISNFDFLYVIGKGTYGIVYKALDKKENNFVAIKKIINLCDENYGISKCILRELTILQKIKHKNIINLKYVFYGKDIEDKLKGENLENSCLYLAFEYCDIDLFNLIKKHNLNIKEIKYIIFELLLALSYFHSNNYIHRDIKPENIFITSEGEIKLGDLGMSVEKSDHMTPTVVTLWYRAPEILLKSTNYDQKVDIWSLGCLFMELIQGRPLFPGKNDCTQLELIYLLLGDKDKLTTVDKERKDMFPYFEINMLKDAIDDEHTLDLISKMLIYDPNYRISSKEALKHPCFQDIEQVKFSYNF
Calcium-dependent protein kinase 4 (Plasmodium falciparum (isolate 3D7)), sequence (Q8IBS5 whole entry, looked up): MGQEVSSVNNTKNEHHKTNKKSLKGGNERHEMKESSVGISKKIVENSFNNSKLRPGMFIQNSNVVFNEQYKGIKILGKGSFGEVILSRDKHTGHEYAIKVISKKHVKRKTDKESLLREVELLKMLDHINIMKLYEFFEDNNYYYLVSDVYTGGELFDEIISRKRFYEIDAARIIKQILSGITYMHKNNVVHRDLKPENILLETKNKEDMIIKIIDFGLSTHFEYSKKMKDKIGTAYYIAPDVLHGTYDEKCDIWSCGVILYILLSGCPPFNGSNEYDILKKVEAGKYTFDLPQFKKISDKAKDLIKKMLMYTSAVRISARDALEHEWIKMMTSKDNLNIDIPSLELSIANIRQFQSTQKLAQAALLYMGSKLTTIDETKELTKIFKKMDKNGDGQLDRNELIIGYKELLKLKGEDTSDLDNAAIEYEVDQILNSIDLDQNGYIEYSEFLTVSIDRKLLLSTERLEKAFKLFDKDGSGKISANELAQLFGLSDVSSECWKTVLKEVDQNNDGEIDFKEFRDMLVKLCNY
Calcium-dependent protein kinase 1 (Plasmodium falciparum (isolate 3D7)), sequence (P62344 whole entry, looked up): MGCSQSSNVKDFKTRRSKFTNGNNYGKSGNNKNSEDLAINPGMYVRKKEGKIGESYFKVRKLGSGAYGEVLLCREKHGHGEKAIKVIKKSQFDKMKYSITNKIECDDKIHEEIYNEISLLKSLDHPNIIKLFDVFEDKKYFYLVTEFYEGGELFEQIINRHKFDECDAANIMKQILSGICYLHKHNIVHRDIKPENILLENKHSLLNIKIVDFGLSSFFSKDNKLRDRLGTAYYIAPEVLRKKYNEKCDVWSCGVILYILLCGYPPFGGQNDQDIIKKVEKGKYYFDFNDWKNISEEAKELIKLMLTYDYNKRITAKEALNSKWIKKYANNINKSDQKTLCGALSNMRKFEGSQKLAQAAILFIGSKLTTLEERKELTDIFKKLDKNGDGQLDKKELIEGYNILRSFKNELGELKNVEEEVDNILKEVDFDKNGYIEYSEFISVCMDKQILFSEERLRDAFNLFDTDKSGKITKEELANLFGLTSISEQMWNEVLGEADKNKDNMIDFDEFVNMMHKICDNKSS

In the case of `COc1ccc(S(=O)(=O)N2CCC(NS(=O)(=O)c3ccc(F)cc3)CC2)cc1`, the growth inhibition in experiment [1] is -3%; in experiment [4], 80% (active). The inhibition in experiment [2] is 3%; in experiment [3] it was 0%. Besides, the result in experiment [5], in experiment [6], in experiment [7] and in experiment [8] was inactive.
In the case of `Cc1nc(-c2ccc(-c3ccc(C(=O)Nc4ccc(Cl)c(N5CCN(C)CC5)c4)cc3)c(C)c2)no1`, the growth inhibition in experiment [1] was 47%; in experiment [4] it was 101% (active). Moreover, the values for the inhibition in experiment [2] and in experiment [3] were 23% and 4%, respectively. Besides, the result in experiment [5], in experiment [6], in experiment [7] and in experiment [8] was inactive.
Consider `N#Cc1ccc(NC(=O)NC2CCN(CCCCCNC(=O)/C=C/c3ccc(Cl)c(Cl)c3)CC2)cc1`, for which the values for the growth inhibition in experiment [1] and in experiment [4] were 4% and 98% (active), respectively. For the same molecule, the inhibition is 15% in experiment [2] and 0% in experiment [3]. The outcome in experiment [5], in experiment [6], in experiment [7] and in experiment [8] was inactive.
On to `COc1ccc(NC(=O)Nc2ccc(-c3ccncc3)c(C(F)(F)F)c2)cc1N1CCN(C)CC1`, for which the values for the growth inhibition in experiment [1] and in experiment [4] were 62% (active) and 101% (active), respectively. In addition, the figures for the inhibition in experiment [2] and in experiment [3] were 5% and 2%, respectively. Further, the outcome in experiment [5], in experiment [6], in experiment [7] and in experiment [8] was inactive.
In the case of `O=C(NCCN1CCOCC1)c1ccc(N2CCC(Oc3ccc4ccccc4c3)CC2)nc1`, the growth inhibition was 30% in experiment [1] and 92% (active) in experiment [4]. The results for the inhibition in experiment [2] and in experiment [3] were 1% and -3%, respectively. For the same molecule, the outcome in experiment [5], in experiment [6], in experiment [7] and in experiment [8] was inactive.
For the molecule `O=C(NCc1ccc(Cl)c(Cl)c1)c1ccc(C2CCN(Cc3ccc4nc[nH]c4c3)CC2)cc1`, the growth inhibition is 31% in experiment [1] and 100% (active) in experiment [4]. The inhibition in experiment [2] was 1%; in experiment [3], -1%. Moreover, the result in experiment [5], in experiment [6], in experiment [7] and in experiment [8] was inactive.
Regarding `Cc1cc(NC(=O)NCCN2CCC(NS(=O)(=O)c3ccccc3F)CC2)c2ccccc2n1`, the results for the growth inhibition in experiment [1] and in experiment [4] were 44% and 81% (active), respectively. Also, the inhibition in experiment [2] is 0%; in experiment [3], -4%. Further, the result in experiment [5], in experiment [6], in experiment [7] and in experiment [8] was inactive.
Consider `CC(C)(C)c1ccc(NC(=O)c2cccc(CN3CCCN(Cc4cccc(C#N)c4)CC3)c2)cc1`, for which the growth inhibition was 12% in experiment [1] and 97% (active) in experiment [4]. Further, the inhibition in experiment [2] is 39%; in experiment [3] it was 4%. The result in experiment [5], in experiment [6], in experiment [7] and in experiment [8] was inactive.
Turning to `CN(C)CCNC(=O)c1csc(Nc2ccc(Cl)c(Cl)c2)n1`, the growth inhibition in experiment [1] and in experiment [4] was 100% (active) in each case. The values for the inhibition in experiment [2] and in experiment [3] were 4% and -3%, respectively. Moreover, the result in experiment [5], in experiment [6], in experiment [7] and in experiment [8] was inactive.
`CCCC(CNC(=O)c1cc2c(Cl)cc(Cl)cc2[nH]1)CNc1cc(=O)c2ccccc2[nH]1` (stereo not drawn): the growth inhibition in experiment [1] was 94% (active); in experiment [4], 100% (active). Also, the results for the inhibition in experiment [2] and in experiment [3] were 9% and -5%, respectively. The outcome in experiment [5], in experiment [6], in experiment [7] and in experiment [8] was inactive.
As to `Cc1nc(N)nc(N)c1-c1ccc2ccccc2c1`, the growth inhibition was 2% in experiment [1] and 97% (active) in experiment [4]. The inhibition in experiment [2] is 60% (active); in experiment [3] it was 6%. Besides, the outcome in experiment [5], in experiment [6], in experiment [7] and in experiment [8] was inactive.
For the molecule `c1cc(CNCCc2ccncc2)cc(-c2ccc(-c3nc4ccccc4[nH]3)s2)c1`, the growth inhibition was 97% (active) in experiment [1] and 101% (active) in experiment [4]. Moreover, the inhibition in experiment [2] was 1%; in experiment [3], -3%. Besides, the outcome in experiment [5], in experiment [6], in experiment [7] and in experiment [8] was inactive.
Take `Cc1cc(C2CCN(CCCCNC(=O)c3ccc(NC(=O)c4ccc(Cl)cc4)cc3)CC2)c(C)cc1OCc1ccncc1`: the growth inhibition in experiment [1] is 92% (active); in experiment [4] it was 100% (active). The inhibition in experiment [2] was 33%; in experiment [3], 6%. Moreover, the outcome in experiment [5], in experiment [6], in experiment [7] and in experiment [8] was inactive.
For the molecule `CCOc1cc(C(=O)Nc2ccc(-c3nc4ccccc4[nH]3)cc2)cc(OCC)c1OCC`, the growth inhibition was 94% (active) in experiment [1] and 100% (active) in experiment [4]. Also, the inhibition in experiment [2] was 42%; in experiment [3] it was -2%. The result in experiment [5], in experiment [6], in experiment [7] and in experiment [8] was inactive.
As to `CCCC(C)c1cnc2nc(N)nc(N)c2c1C` (stereo not drawn), the growth inhibition was 1% in experiment [1] and 95% (active) in experiment [4]. The inhibition is 67% (active) in experiment [2] and 3% in experiment [3]. Besides, the result in experiment [5], in experiment [6], in experiment [7] and in experiment [8] was inactive.
For the molecule `Cc1nc2nc(N)nc(N)c2c(C)c1Cc1ccc(C(F)(F)F)cc1`, the growth inhibition in experiment [1] is 22%; in experiment [4] it was 96% (active). The figures for the inhibition in experiment [2] and in experiment [3] were 57% (active) and -2%, respectively. The result in experiment [5], in experiment [6], in experiment [7] and in experiment [8] was inactive.
For the molecule `Cc1cccc2[nH]c(-c3ccc(-c4cccc(CNCc5ccccc5)c4)cc3)nc12`, the growth inhibition in experiment [1] is 52% (active); in experiment [4], 102% (active). Also, the figures for the inhibition in experiment [2] and in experiment [3] were 3% and -1%, respectively. In addition, the outcome in experiment [5], in experiment [6], in experiment [7] and in experiment [8] was inactive.
With `CCCCCCc1cc2cc(-c3nc(-c4ccc(OC)cc4)cs3)c(=O)oc2cc1O`, the growth inhibition was 93% (active) in experiment [1] and 97% (active) in experiment [4]. The inhibition in experiment [2] is 45%; in experiment [3], -6%. The result in experiment [5], in experiment [6], in experiment [7] and in experiment [8] was inactive.
For `COc1ccc(-c2csc3ncnc(Cl)c23)cc1OC`, the results for the growth inhibition in experiment [1] and in experiment [4] were 84% (active) and 93% (active), respectively. In addition, the inhibition in experiment [2] was -25%; in experiment [3], 4%. The result in experiment [5], in experiment [6], in experiment [7] and in experiment [8] was inactive.
Turning to `O=C(Nc1ccc(OC(F)(F)F)cc1)NC1CCN(c2ccnc3ccccc23)CC1`, the growth inhibition in experiment [1] was 40%; in experiment [4], 101% (active). For the same molecule, the figures for the inhibition in experiment [2] and in experiment [3] were 40% and -7%, respectively. The result in experiment [5], in experiment [6], in experiment [7] and in experiment [8] was inactive.
Consider `CC(CCCCOCCc1ccccc1)NCC(O)c1cc(Cl)c(N)c(Cl)c1` (stereo not drawn), for which the results for the growth inhibition in experiment [1] and in experiment [4] were 95% (active) and 96% (active), respectively. In addition, the inhibition in experiment [2] was -5%; in experiment [3] it was -1%. Besides, the outcome in experiment [5], in experiment [6], in experiment [7] and in experiment [8] was inactive.
